High-throughput results: PubChem, National Center for Advancing Translational Sciences (NCATS)
GLA inh pH 4.5 = qHTS Assay for Inhibitors of Human alpha-Galactosidase at pH 4.5; 230,000 tested, under 10 active; purified enzyme, 4-MU-alpha-Gal fluorescence, pH 4.5; activity change, negative = inhibition, % at 105 µM; Alpha-galactosidase A (Homo sapiens), P06280
N370S GC = qHTS Assay for Inhibitors and Activators of N370S glucocerebrosidase as a Potential Chaperone Treatment of Gaucher Disease; N370S GC spleen homogenate, 4MU-glucoside fluorescence; 330,000 compounds, 0.092% hits; Lysosomal acid glucosylceramidase (Homo sapiens), P04062; Potency, µM (series often up to 59.4 µM), usual class: inhibitors; AID 2101, 2009
GAA glycogen = qHTS Assay for Inhibitors and Activators of Human alpha-Glucosidase Cleavage of Glycogen; Lysosomal alpha-glucosidase (Homo sapiens), P10253; recombinant GAA, glycogen substrate, Amplex Red glucose oxidase fluorescence; Potency, µM (titrated, usually from 76.4 µM), most hits filed as inhibitors; 300,000 compounds, 0.38% hits; AID 2100, 2009;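 further: the screen sought inhibitors and activators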
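Natural-substrate format: glycogen cleavage by 4 nM human enzyme, glucose read by Amplex Red coupling (Ex 573, Em 610 nm). Normalized to enzyme and no-enzyme controls.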
GAA inh = qHTS Assay for Inhibitors of Human alpha-Glucosidase as a Potential Chaperone Treatment of Pompe Disease. Lysosomal alpha-glucosidase (Homo sapiens), P10253. purified human GAA, 4-MU-alpha-glucoside fluorescence. Potency, µM (top dose mostly 76.9 µM), most hits filed as inhibitors. 200,000 compounds, 0.005% hits
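Read-out is 4-methylumbelliferone fluorescence (Ex 365/Em 440 nm) after NaOH/glycine stop at pH 10. Enzyme 4 nM, substrate 400 uM, pH 5.0 citrate buffer, 20 min room temperature; AC50 from Hill-equation concentration-response.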
GAA spleen mod = qHTS Assay for Inhibitors and Activators of Human alpha-Glucosidase From Spleen Homogenate. human spleen homogenate, 4-MU-alpha-glucoside fluorescence. Potency, µM (titrated, usually from 79.9 µM), usual class: inhibitors. AID 2112, 2009. 240,000 compounds, 0.006% hits. Lysosomal alpha-glucosidase (Homo sapiens), P10253
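AC50 values come from Hill-equation fits of concentration-response data, normalized to no-enzyme and full-activity controls. Enzyme source: 1 ug human spleen homogenate; 1 mM fluorogenic 4-MU glucoside, pH 5.0 citrate buffer, 37 C, 40 min.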
GLA spleen mod = qHTS Assay for Inhibitors and Activators of Human alpha-Galactosidase From Spleen Homogenate; Alpha-galactosidase A (Homo sapiens), P06280; human spleen homogenate, 4MU-alpha-Gal fluorescence, 40 min; Potency, µM (top dose mostly 80 µM), hits mostly inhibitors; 240,000 compounds, 0.008% hits; AID 2107, 2009
Target sequence (P06280 32-429 limits assumed): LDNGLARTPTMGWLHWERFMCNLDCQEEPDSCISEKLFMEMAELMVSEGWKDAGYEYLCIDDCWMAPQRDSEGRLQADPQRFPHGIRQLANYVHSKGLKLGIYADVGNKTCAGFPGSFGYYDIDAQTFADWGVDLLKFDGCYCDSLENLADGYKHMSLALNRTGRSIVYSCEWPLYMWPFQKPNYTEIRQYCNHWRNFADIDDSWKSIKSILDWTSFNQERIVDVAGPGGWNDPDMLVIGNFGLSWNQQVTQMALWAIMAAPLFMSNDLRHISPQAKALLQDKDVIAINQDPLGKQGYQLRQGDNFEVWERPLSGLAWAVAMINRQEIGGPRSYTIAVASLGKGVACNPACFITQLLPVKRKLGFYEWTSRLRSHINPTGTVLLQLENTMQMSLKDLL
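Fluorogenic readout (Ex 365/Em 440 nm) of 4-methylumbelliferone released from 1 mM 4-MU-alpha-galactoside by spleen homogenate, 40 min at 37C, pH 5.0. Data normalized to no-enzyme and enzyme controls; Hill-equation AC50 from compound titrations.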
A number is an active result; [ ] = another dose, or the depositor's remark. A selection: hits, their analogues and other compounds. The true share with any hit is near 0.43%. The call rests on the fitted dose curve; in most records, active means well fitted curve in the direction sought with a large enough effect; inconclusive means small, poorly fitted or top-dose-only effect, or another doubt; inactive means no such curve, though single readings can be large; an effect the other way counts as inactive or inconclusive.

For Cc1ccc(S(=O)(=O)c2cc(Nc3ccccc3)ccc2O)cc1 the results were N370S GC inactive.
For O=C(O)C[C@@H]1C(=O)O[C@@H]2C(COC(=O)c3cc(O)c(O)c(O)c3)O[C@@H](OC(=O)c3cc(O)c(O)c(O)c3)[C@@H](OC(=O)c3cc(O)c(O)c4c3[C@H]1[C@H](O)C(=O)O4)[C@H]2OC(=O)c1cc(O)c(O)c(O)c1 (some centres undefined) the results were GLA inh pH 4.5 inactive, N370S GC inactive, GAA glycogen 1.57µM, GAA spleen mod inconclusive and GLA spleen mod inactive.
For CCOC(=O)Nc1ccc2c(c1)Nc1ccccc1S2 the results were GLA inh pH 4.5 inactive, N370S GC inactive, GAA glycogen 14µM, GAA inh inactive, GAA spleen mod inactive and GLA spleen mod inactive.
For CCS(=O)(=O)CCSc1nc2ccccc2o1 the results were GLA inh pH 4.5 inactive, N370S GC inactive, GAA glycogen inactive, GAA inh inactive, GAA spleen mod inactive and GLA spleen mod inactive.
CCc1nnc(N/N=C/c2c(F)cccc2Cl)n1N was read as N370S GC inactive and GAA glycogen inactive.
For COc1ccc(-c2cc(=O)c3c(O)c(OC)c(OC)c(OC)c3o2)cc1OC the results were GLA inh pH 4.5 inactive, N370S GC inactive, GAA spleen mod inactive and GLA spleen mod inactive.
CC(C)C[C@H](NC(=O)[C@H]1O[C@@H]1C(=O)O)C(=O)NCCCCN=C(N)N was read as N370S GC inactive, GAA spleen mod inactive and GLA spleen mod inactive.
CCCCn1c(CN2CCN(c3cccc(Cl)c3)CC2)nc2c1c(=O)n(C)c(=O)n2C was read as GLA inh pH 4.5 inactive, N370S GC inactive, GAA glycogen inactive, GAA inh inconclusive, GAA spleen mod inactive and GLA spleen mod 35.5µM.
COc1cc(-c2nc3cnccn3c2Nc2ccc(C)cc2)ccc1O was read as GLA inh pH 4.5 inactive, N370S GC inactive, GAA glycogen 11µM, GAA inh inactive, GAA spleen mod inactive and GLA spleen mod inactive.
For COc1ccc(C2C(CC(=O)O)=C(O)C(=O)N2c2ccccc2)cc1 (centres undefined) the results were GLA inh pH 4.5 inactive, N370S GC inactive, GAA glycogen 14µM, GAA inh inactive, GAA spleen mod inactive and GLA spleen mod inactive.
For COc1ccc(N2C(=O)C(Cl)=C(Nc3c(C)n(C)n(-c4ccccc4)c3=O)C2=O)cc1 the results were GLA inh pH 4.5 inactive, N370S GC inactive, GAA glycogen 25µM, GAA inh inactive, GAA spleen mod inactive and GLA spleen mod inactive.
For O=C(NNC(=O)c1ccccc1-n1cccc1)c1ccc(Cl)cc1Cl the results were GLA inh pH 4.5 inactive, N370S GC inactive, GAA glycogen inactive, GAA inh inconclusive, GAA spleen mod inactive and GLA spleen mod inactive.
Screening CC[C@H](C)[C@H](NC(=O)[C@H](Cc1cnc[nH]1)NC(=O)[C@@H](NC(=O)[C@H](CCCNC(=N)N)NC(=O)[C@H](CCCCN)NC(=O)[C@H](CCCNC(=N)N)NC(=O)[C@H](CCCCN)NC(=O)[C@@H](N)CC(N)=O)[C@@H](C)CC)C(=O)NCC(=O)N1CCC[C@H]1C(=O)NCC(=O)N[C@@H](CCCNC(=N)N)C(=O)N[C@@H](C)C(=O)N[C@@H](Cc1ccccc1)C(=O)N[C@@H](Cc1ccc(O)cc1)C(=O)N[C@H](C(=O)N[C@H](C(=O)N[C@@H](CCCCN)C(=O)N[C@@H](CC(N)=O)C(=O)N[C@H](C(=O)N[C@H](C(=O)NCC(=O)N[C@H](C(=O)N[C@H](C(=O)N[C@@H](CS)C(=O)O)[C@@H](C)CC)[C@@H](C)O)[C@@H](C)CC)[C@@H](C)CC)[C@@H](C)O)[C@@H](C)O returned N370S GC inactive, GAA spleen mod inactive and GLA spleen mod inactive.
C=CCc1c(C)nc(-c2ccccc2)nc1N/N=C/c1ccccc1 was read as GLA inh pH 4.5 inactive, N370S GC 16µM, GAA glycogen inactive, GAA inh inactive, GAA spleen mod inactive and GLA spleen mod inactive.
`Cc1cc2c(c(C)c1Cl)C(c1ccc3c(c1)OCO3)CC(O)(c1ccccc1)O2` (centres undefined) gave N370S GC inactive, GAA spleen mod inactive and GLA spleen mod inactive.
Screening Cc1ccc(-c2nnc(Nc3ccc(O)cc3)c3ccccc23)cc1S(=O)(=O)NC(C)(C)CO returned GAA glycogen 8.91µM.
For CC(=O)Nc1sc2c(c1C(c1cccc(Cl)c1)N1CCN(CCO)CC1)CCCC2 (centres undefined) the results were GLA inh pH 4.5 inactive, N370S GC 17.8µM, GAA glycogen inactive, GAA inh inactive, GAA spleen mod inactive and GLA spleen mod inactive.
`CCn1ccnc1CN(C)Cc1cn(-c2ccc(C)cc2)nc1-c1ccc(F)cc1` gave GLA inh pH 4.5 inactive, N370S GC 6.3µM, GAA glycogen inactive, GAA inh inactive, GAA spleen mod inactive and GLA spleen mod inactive.
Screening O=C(NNC(=O)c1ccccc1F)C1=NN(c2ccccc2)C(=O)CC1 returned N370S GC inactive and GAA glycogen 50µM.
`COc1ccc(CNc2nc(-c3ccccc3CN(C)C)nc3ccccc23)c(OC)c1` gave GLA inh pH 4.5 inactive, N370S GC inactive, GAA spleen mod inactive and GLA spleen mod inactive.
Screening c1cc(CNc2ccc3c(c2)OCO3)ccn1 returned GLA inh pH 4.5 inactive, N370S GC inactive, GAA glycogen 31.6µM, GAA inh inactive, GAA spleen mod inactive and GLA spleen mod inactive.
`COc1cc2c(cc1OC)C1CCC3=C([C@H](C)OC3=O)N1CC2` (some centres undefined) gave GLA inh pH 4.5 inactive, N370S GC inactive, GAA spleen mod inactive and GLA spleen mod inactive.
Screening C(=Nc1cccc2c(N=Cc3ccco3)cccc12)c1ccco1 returned GLA inh pH 4.5 inactive, N370S GC inactive, GAA glycogen 14µM, GAA inh inactive, GAA spleen mod inactive and GLA spleen mod inactive.
COc1cc(C)c(N)cc1C(C)C was read as GLA inh pH 4.5 inactive, N370S GC inactive, GAA glycogen 14µM, GAA inh inactive, GAA spleen mod inactive and GLA spleen mod inactive.
CCOc1ccc(N(CC(=O)Nc2ccc(C)c(C)c2)S(=O)(=O)c2c(C)[nH]c(=O)[nH]c2=O)cc1 was read as GLA inh pH 4.5 inactive, N370S GC 7.08µM, GAA glycogen inactive, GAA spleen mod inactive and GLA spleen mod inactive.
COc1ccccc1CNc1ccnc(-c2ccccc2Cl)n1 was read as N370S GC inconclusive, GAA spleen mod inactive and GLA spleen mod inactive.
Screening CCc1cc(-c2n[nH]c(C)c2-c2nc3ccccc3n2C)c(O)cc1O returned GLA inh pH 4.5 inactive, N370S GC inactive, GAA glycogen inconclusive, GAA inh inconclusive, GAA spleen mod inactive and GLA spleen mod inactive.
For NC(N)=N/N=C/c1ccccc1 the results were GLA inh pH 4.5 inactive, N370S GC inactive, GAA glycogen inactive, GAA inh inactive, GAA spleen mod inactive and GLA spleen mod inactive.
For CC(CNC(=O)Cn1c(-c2cccs2)cc2ccccc21)c1ccccc1 (centres undefined) the results were GAA glycogen inactive.
COc1cc(-c2nc3cnccn3c2Nc2ccc3c(c2)OCCO3)ccc1O was read as GLA inh pH 4.5 inactive, N370S GC inactive, GAA glycogen 7µM, GAA inh inactive, GAA spleen mod inactive and GLA spleen mod inactive.
